Source: PubChem BioAssay (NCATS)
Values joined by “and” are separate entries in the source; they are usually repeats but may differ in a detail not shown here. Identical values can stand only once. Results filed as inconclusive are left out. Where a call stands in place of a potency, no number is given. Active and inactive are the calls of the source. Unless noted, the call rests on the fitted dose curve; in most records, active means well fitted curve in the direction sought with a large enough effect; inconclusive means small, poorly fitted or top-dose-only effect, or another doubt; inactive means no such curve, though single readings can be large; an effect the other way counts as inactive or inconclusive.

Columns and labels:
[1] = target: Voltage-gated inwardly rectifying potassium channel KCNH2 (Homo sapiens) (UniProt Q12809); experiment: qHTS Assay for Small Molecule Inhibitors of the Human hERG Channel Activity (AID 588834); conditions: U2OS BacMam hERG, FluxOR thallium flux fluorescence; series mostly up to 46.1 µM;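 further: lower thallium flux fluorescence means stronger hERG block; nearly all actives have a fitted effect of over 50% in size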; further: potency means the concentration at half of the fitted maximal effect
Sequence of Voltage-gated inwardly rectifying potassium channel KCNH2 (Homo sapiens) (Q12809 whole entry, looked up): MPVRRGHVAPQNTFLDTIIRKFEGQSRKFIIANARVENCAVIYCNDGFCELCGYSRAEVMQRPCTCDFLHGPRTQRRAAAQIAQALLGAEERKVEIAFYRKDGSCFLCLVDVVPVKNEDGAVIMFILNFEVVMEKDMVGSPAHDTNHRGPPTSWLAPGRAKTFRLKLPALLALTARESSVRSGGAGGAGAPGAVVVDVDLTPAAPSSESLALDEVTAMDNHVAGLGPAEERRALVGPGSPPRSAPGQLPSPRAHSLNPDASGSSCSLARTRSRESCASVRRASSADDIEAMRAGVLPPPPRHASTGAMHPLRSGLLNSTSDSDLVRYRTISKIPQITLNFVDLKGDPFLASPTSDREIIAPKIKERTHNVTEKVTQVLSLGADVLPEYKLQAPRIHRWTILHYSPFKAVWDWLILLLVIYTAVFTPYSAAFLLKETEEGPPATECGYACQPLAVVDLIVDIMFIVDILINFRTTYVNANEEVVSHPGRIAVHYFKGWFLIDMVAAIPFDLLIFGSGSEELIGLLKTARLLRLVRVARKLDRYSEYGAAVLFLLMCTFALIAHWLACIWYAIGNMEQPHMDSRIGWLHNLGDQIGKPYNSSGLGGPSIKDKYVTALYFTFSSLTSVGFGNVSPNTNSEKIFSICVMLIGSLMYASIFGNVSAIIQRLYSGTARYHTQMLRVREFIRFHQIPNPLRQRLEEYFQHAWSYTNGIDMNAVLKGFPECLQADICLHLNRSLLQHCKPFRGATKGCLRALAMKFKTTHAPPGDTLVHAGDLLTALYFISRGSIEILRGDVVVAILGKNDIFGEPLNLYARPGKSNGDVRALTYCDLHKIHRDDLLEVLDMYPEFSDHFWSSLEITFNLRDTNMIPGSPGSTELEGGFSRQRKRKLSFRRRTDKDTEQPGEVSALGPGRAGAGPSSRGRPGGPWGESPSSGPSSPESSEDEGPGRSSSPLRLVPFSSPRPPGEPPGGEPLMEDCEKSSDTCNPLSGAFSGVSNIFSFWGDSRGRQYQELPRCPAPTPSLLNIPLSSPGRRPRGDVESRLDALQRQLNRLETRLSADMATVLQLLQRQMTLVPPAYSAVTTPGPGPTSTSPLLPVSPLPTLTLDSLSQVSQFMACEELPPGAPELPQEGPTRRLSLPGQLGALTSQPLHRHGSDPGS
Outline: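 hERG-BacMam U2OS, 2000 cells/well; 0.7X FluxOR loading 1 hr RT dark; cpd ~10 min 37 °C; stim buffer; FDSS fluorescence 2 min @ 1 s; AC50 Hill fit.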

[2] = qHTS of Trypanosoma Brucei Inhibitors: LOPAC Validation (AID 624147); conditions: purified enzyme assay, luminescence, 45 min; series mostly up to 57.5 µM
Outline: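 Glycolytic pyruvate kinase of T. brucei was incubated with substrate, test compound and 130 uM ADP for 45 minutes at room temperature. Luminescent Kinase-Glo Plus signal was measured after 10 minutes.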

[3] = target: Luciferin 4-monooxygenase (Photinus pyralis) (UniProt P08659); experiment: Biochemical firefly luciferase enzyme assay for NPC (AID 624030);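 further: purified P. pyralis luciferase at 10 nM with luciferin and ATP substrate; nearly all actives have a fitted effect of over 70% in size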; conditions: purified P. pyralis luciferase, luminescence, 5 min; series mostly up to 58.6 µM
Sequence of Luciferin 4-monooxygenase (Photinus pyralis) (P08659 whole entry, looked up): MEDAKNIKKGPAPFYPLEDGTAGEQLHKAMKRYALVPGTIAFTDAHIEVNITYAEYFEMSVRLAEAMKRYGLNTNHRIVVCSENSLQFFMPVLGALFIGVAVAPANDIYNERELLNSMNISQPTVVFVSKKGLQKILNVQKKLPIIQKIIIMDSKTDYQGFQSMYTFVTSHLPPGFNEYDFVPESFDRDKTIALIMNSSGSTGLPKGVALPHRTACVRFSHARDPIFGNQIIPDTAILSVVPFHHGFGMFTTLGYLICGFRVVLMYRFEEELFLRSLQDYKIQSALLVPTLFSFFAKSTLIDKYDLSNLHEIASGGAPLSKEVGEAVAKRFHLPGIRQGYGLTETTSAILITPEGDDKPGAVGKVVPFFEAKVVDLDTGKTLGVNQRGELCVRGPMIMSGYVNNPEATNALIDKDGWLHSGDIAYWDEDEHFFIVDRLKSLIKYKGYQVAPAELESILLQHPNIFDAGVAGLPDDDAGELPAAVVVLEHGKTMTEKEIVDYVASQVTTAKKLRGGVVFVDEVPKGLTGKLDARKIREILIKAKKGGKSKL
Outline: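 Counter-screen for direct inhibition of the luciferase enzyme by approved-drug library compounds, run at 10 nM enzyme in 50 mM Tris acetate (final). Luminescence was read within 5 min of enzyme-buffer addition and normalized to PTC124 versus DMSO (0%).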

[4] = S16 Schwann cell viability assay (CellTiter-Glo assay) (AID 624031); conditions: S16 rat Schwann cells viability, 24 h; series mostly up to 57.5 µM; further: nearly all actives have a fitted effect of over 70% in size; further: potency means the concentration at half of the fitted maximal effect
Outline: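 Following overnight culture in 10% FBS DMEM, parental S16 rat Schwann cells are dosed for 24 h at 37 °C. Viability is read as CellTiter-Glo luminescence and expressed as % activity relative to DMSO (0%) and no-cell wells.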

[5] = S16 Schwann cell PMP22 intronic element beta-lactamase assay (AID 624044; calls by dose curve; further: nearly all actives have a fitted effect of over 15% in size; further: potency means the concentration at half of the fitted maximal effect); conditions: S16 rat Schwann cells, PMP22 element beta-lactamase FRET, 24 h; series mostly up to 38.3 µM
Outline: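 Rat S16 Schwann cells with beta-Lac driven by a PMP22 intronic element, compound-treated 24 h at 37 °C. LiveBLAzer FRET B/G read: 460 nm normalized to potassium clavulanate vs DMSO; 535 nm FRET as viability; concentration-effect curves classified.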

[6] = target: Glutaminase kidney isoform, mitochondrial (Homo sapiens) (UniProt O94925); experiment: qHTS for Inhibitors of Glutaminase (GLS): LOPAC Validation (AID 624146); conditions: glutaminase enzyme activity inhibition; series mostly up to 46.1 µM;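 further: glutamate product detected by oxidase and peroxidase coupled Amplex red fluorescence gain; nearly all actives have a fitted effect of over 60% in size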
Sequence of Glutaminase kidney isoform, mitochondrial (Homo sapiens) (O94925 whole entry, looked up, canonical isoform): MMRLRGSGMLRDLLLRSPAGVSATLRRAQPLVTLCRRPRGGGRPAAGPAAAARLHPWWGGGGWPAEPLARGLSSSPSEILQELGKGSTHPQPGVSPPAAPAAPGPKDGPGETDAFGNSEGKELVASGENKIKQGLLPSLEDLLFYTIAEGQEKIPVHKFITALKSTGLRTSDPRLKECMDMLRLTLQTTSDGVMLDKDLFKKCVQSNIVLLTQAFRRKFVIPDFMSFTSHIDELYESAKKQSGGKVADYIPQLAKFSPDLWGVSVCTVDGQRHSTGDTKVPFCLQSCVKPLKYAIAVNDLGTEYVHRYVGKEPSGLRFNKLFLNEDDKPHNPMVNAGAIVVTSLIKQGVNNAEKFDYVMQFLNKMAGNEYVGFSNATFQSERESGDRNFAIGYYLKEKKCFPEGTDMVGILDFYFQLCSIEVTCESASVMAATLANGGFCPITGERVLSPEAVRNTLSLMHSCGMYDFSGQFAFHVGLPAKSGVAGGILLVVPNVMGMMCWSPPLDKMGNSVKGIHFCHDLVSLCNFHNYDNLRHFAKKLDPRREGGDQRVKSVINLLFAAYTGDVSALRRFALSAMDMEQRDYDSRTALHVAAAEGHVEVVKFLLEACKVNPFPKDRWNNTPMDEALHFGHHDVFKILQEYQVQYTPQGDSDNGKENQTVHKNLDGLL
Outline: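 hKGA in 45 mM KH2PO4 (pH 8.2), 0.02% Tween-20 with compound, then 1mM L-Glutamine (stock as added) plus glutamate oxidase/HRP/Amplex red coupling mix. Fluorescence read initially and after 30 min at RT; signal change reflects glutamate formation.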

[7] = S16 Schwann cell PMP22 intronic element firefly luciferase assay (AID 624032); conditions: S16 rat Schwann cells, PMP22 element FLuc, 24 h; series mostly up to 57.5 µM; further: nearly all actives have a fitted effect of over 30% in size; further: potency means the concentration at half of the fitted maximal effect
Outline: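 Rat S16 Schwann cells stably carrying a PMP22 intronic element-driven Fluc reporter were seeded overnight, then exposed to compounds for 24 h at 37 °C. Luminescence was normalized to PTC124 (positive control) and DMSO (0% activity).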

Row | Structure (SMILES) | Potency [1] | outcome [2] | Potency [3] | Potency [4] | Potency [5] | Potency [6] | Potency [7]
1 | CC(C)(C)NCC(O)c1cc(O)cc(O)c1 (stereo unspecified) | inactive | inactive | – | – | – | – | –
2 | CCOC(=O)C1=C(C)NC(C)=C(C(=O)OC)C1c1cccc(Cl)c1Cl (stereo unspecified) | – | inactive | inactive | inactive | inactive | inactive | –
3 | OC(CCN1CCCCC1)(c1ccccc1)C1CCCCC1 (stereo unspecified) | – | inactive | – | inactive | – | inactive | inactive
4 | CC(C)(C)c1ccc(C(=O)CCCN2CCC(OC(c3ccccc3)c3ccccc3)CC2)cc1 | – | inactive | inactive | 20.3 µM (active) | – | inactive | 20.3 µM (active)
5 | COc1cc2c(cc1OC)-c1cc(=Nc3c(C)cc(C)cc3C)n(C)c(=O)n1CC2 | – | inactive | inactive | 32.2 µM (active) | 22.4 µM (active) | inactive | 6.42 µM (active)
6 | CO[C@@]1(NC(=O)CSCC#N)C(=O)N2C(C(=O)O)=C(CSc3nnnn3C)CS[C@@H]21 | inactive | inactive | – | – | – | – | –
7 | CCN(CC)CC(=O)Nc1c(C)cccc1C | – | inactive | – | inactive | inactive | inactive | inactive
8 | NC1=NCC2c3ccccc3Cc3ccccc3N12 (stereo unspecified) | – | inactive | inactive | inactive | – | inactive | inactive
9 | CN(C)CC/C=C1\c2ccccc2COc2ccccc21 | – | inactive | inactive | – | – | inactive | –
10 | COCC(=O)O[C@]1(CCN(C)CCCc2nc3ccccc3[nH]2)CCc2cc(F)ccc2[C@@H]1C(C)C | – | inactive | – | 10.2 µM (active) | 25.1 µM (active) | inactive | 10.2 µM (active)
11 | C(=C\c1ccccc1)/CN1CCN(C(c2ccccc2)c2ccccc2)CC1 | – | inactive | – | – | – | inactive | –
12 | C[C@]12CC[C@@H]3c4ccc(O)cc4C[C@@H](CCCCCCCCCS(=O)CCCC(F)(F)C(F)(F)F)[C@H]3[C@@H]1CC[C@@H]2O (stereo partly specified) | inactive | inactive | – | – | – | – | –
13 | c1cc(CN2CCCCC2)cc(OCCCNc2nc3ccccc3s2)c1 | – | inactive | – | – | inactive | inactive | inactive
14 | COCCCC/C(=N\OCCN)c1ccc(C(F)(F)F)cc1 | – | inactive | – | – | – | inactive | –
15 | c1ccc2c(c1)CCCC2C1=NCCN1 (stereo unspecified) | inactive | inactive | – | – | – | inactive | –
16 | COc1ccc2c(c1OC)C(=O)O[C@@H]2[C@H]1c2c(cc3c(c2OC)OCO3)CCN1C | inactive | inactive | – | – | – | inactive | –
17 | Nc1c2c(nc3ccccc13)CCCC2O (stereo unspecified) | – | inactive | inactive | – | – | inactive | inactive
18 | CN1C(=O)CC[C@H]1c1cccnc1 | inactive | inactive | – | – | – | inactive | –
19 | COc1ccc([C@@H]2Sc3ccccc3N(CCN(C)C)C(=O)[C@@H]2OC(C)=O)cc1 | – | inactive | inactive | inactive | – | inactive | inactive
20 | N[C@@H](COP(=O)(O)O)C(=O)O | inactive | inactive | – | – | – | inactive | –
21 | CCC(=O)c1ccc2c(c1)N(CCCN(C)C)c1ccccc1S2 | 2.51 µM (active) and 4.47 µM (active) | inactive | – | – | – | – | –
22 | CN1C[C@H](C(=O)N[C@]2(C)O[C@@]3(O)[C@@H]4CCCN4C(=O)[C@H](Cc4ccccc4)N3C2=O)C[C@@H]2c3cccc4[nH]cc(c34)C[C@H]21 | – | inactive | inactive | – | inactive | inactive | –
23 | CN(C)[C@@H]1C(=O)C(C(N)=O)=C(O)[C@@]2(O)C(=O)C3=C(O)c4c(O)ccc(Cl)c4[C@@H](O)[C@H]3C[C@@H]12 | inactive | inactive | – | – | – | – | –
